This passage reports Potency, outcome and max activation results from PubChem BioAssay (Tox21).

A short description of assay [1]: qHTS assay to identify small molecule antagonists of the progesterone receptor (PR) signaling pathway - cell viability counter screen (AID 1346798). Also: series mostly up to about 92 µM; nearly all actives have a fitted effect of over 50% in size. A digest of the protocol:
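Cytotoxicity read as CellTiter-Glo luminescence (30 min, room temperature) in the same wells as the beta-lactamase readout. HEK293T PR-UAS-bla cells in charcoal-stripped 2% FBS received compound and R5020, then 16 h at 37C, 5% CO2.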

Assay [2] can be described thus: qHTS assay to identify small molecule agonists of the progesterone receptor (PR) signaling pathway - cell viability counter screen (AID 1346799; calls by dose curve; also: nearly all actives have a fitted effect of over 45% in size). Put shortly:
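Cytotoxicity measured by CellTiter-Glo luminescence (30 min, RT) in the same wells as the PR beta-lactamase agonist read. Those HEK293T cells had 16 h compound treatment at 37 C in 2% charcoal-stripped FBS medium.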

Assay [3] can be described thus: qHTS assay to identify small molecule antagonists of the TGF-beta/Smad signaling pathway - cell viability counter screen (AID 1346824). Also: nearly all actives have a fitted effect of over 50% in size. A digest of the protocol:
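Cytotoxicity counter-screen run in the same wells as the beta-lactamase Smad reporter read: CellTiter-Glo luminescence after 30 min at room temperature. HEK 293T SBE-bla cells had 5 hr compound exposure at 37 C with TGF-beta1 (0.25 ng/mL stock).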
Background: In qHTS, concentration-response curves come from the screen itself.

The nature of assay [4]: qHTS assay to identify small molecule agonists of the TGF-beta/Smad signaling pathway - cell viability counter screen (AID 1346829). Also: top concentration of the series differs between compounds; nearly all actives have a fitted effect of over 45% in size. Put shortly: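 CellTiter-Glo luminescence readout; SBE-bla HEK 293T cells, overnight plating, compound 5 hr at 37 C/5% CO2, then bla substrate 2 hr RT, then CellTiter-Glo 30 min RT.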
The nature of assay [5]: qHTS assay to identify small molecule agonists of the TGF-beta/Smad signaling pathway (AID 1346859; active = well fitted activation curve with a large enough effect in the signal ratio in the repeat runs, not every such curve was filed as active; the % refers to the signal ratio; also: series mostly up to about 77 µM). Put shortly: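 Fluorescence (ex 405 nm; em 460 and 530 nm) was read 2 h after LiveBLAzer FRET substrate at RT. The preceding compound treatment of overnight-plated SBE-bla HEK293T cells lasted 5 h at 37 C.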
Assay [6] deals with Thyrotropin-releasing hormone receptor (Homo sapiens) (UniProt P34981). The experiment in a line: qHTS assay to identify small molecule antagonists of the thyrotropin-releasing hormone receptor (TRHR) signaling pathway (AID 1346877; active = well fitted inhibition curve with a large enough effect in the repeat runs, not every such curve was filed as active; also: series mostly up to about 51 µM). Put shortly: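 Kinetic fluorescence (3 min, 1 s resolution) following stimulation with TRH at 1 nM final; HEK293 cells bearing human TRHR; 5 min compound preincubation at RT; concentration-response over 15 points, triplicates.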
Sequence of Thyrotropin-releasing hormone receptor (Homo sapiens) (P34981 whole entry, looked up): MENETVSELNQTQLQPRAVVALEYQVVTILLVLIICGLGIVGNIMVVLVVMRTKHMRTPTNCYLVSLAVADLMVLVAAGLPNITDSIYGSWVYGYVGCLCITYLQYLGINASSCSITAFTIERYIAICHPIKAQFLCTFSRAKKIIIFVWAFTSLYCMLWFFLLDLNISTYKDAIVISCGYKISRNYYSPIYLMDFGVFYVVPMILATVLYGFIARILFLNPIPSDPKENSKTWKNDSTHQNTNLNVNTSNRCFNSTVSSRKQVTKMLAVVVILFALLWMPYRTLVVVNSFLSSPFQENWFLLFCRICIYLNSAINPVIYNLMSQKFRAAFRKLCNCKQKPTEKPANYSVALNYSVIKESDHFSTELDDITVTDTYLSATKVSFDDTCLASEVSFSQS

Assay [7] has the same target. The experiment in a line: qHTS assay to identify small molecule agonists of the thyrotropin-releasing hormone receptor (TRHR) signaling pathway (AID 1346891; calls by dose curve; also: series mostly up to about 58 µM). Put shortly:
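Agonist-mode intracellular calcium readout: kinetic fluorescence over 3 min at 1 s intervals after compound addition to TRHR-HEK293 cells (18 h seeded, 2 h dye-loaded at 37 C). Fifteen concentrations, triplicates.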

The nature of assay [8]: Human pregnane X receptor (PXR) small molecule agonists, qHTS cell viability counter screen (AID 1346977). Also: nearly all actives have a fitted effect of over 50% in size. Put shortly:
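Same-well viability read: CellTiter-Fluor added after 23 hr compound exposure, fluorescence measured 1 hr later. Cells were PXR-Luc HepG2 seeded at 2,000/well in 5% charcoal-stripped FBS medium, rested 5 hr before dosing at 37 C.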

Assay [9] is described as follows: Caspase-3/7 induction in HepG2 cells by small molecules, qHTS assay (AID 1346978). Also: nearly all actives have a fitted effect of over 15% in size. A digest of the protocol:
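Caspase-3/7 induction was measured by Caspase-Glo 3/7 luminescence (30 min, room temperature) after a 17 hr compound exposure of wild-type HepG2 cells seeded at 2,000 per well and pre-incubated 5 hr.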

The nature of assay [10]: Caspase-3/7 induction in CHO-K1 cells by small molecules, qHTS cell viability counter screen (AID 1346979). Also: nearly all actives have a fitted effect of over 35% in size. A digest of the protocol: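 Cytotoxicity counter screen: CellTiter-Fluor added to compound-treated wild-type CHO-K1 cells at 16 h (37C, 5% CO2), fluorescence measured 1 h later; same wells as caspase-3/7 measurement.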
Assay [11] can be described thus: Caspase-3/7 induction in CHO-K1 cells by small molecules, qHTS assay (AID 1346980). Also: nearly all actives have a fitted effect of over 15% in size. A digest of the protocol: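 Luminescent Caspase-Glo 3/7 read (30min, room temperature) quantified apoptosis induction. Cells were wild-type CHO-K1, treated with compound for 17hr at 37 C and 5% CO2.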
A short description of assay [12]: Caspase-3/7 induction in HepG2 cells by small molecules, qHTS cell viability counter screen (AID 1346981). Also: series mostly up to about 92 µM; nearly all actives have a fitted effect of over 30% in size. A digest of the protocol: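 In this quantitative HTS counter screen, compounds delivered in DMSO were left on unmodified HepG2 cells for 16 hr at 37 C. Viability was then determined fluorometrically with CellTiter-Fluor, in parallel with caspase-3/7 induction in the same wells.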

Assay [13] has as its target Progesterone receptor (Homo sapiens) (UniProt P06401). The experiment in a line: qHTS assay to identify small molecule antagonists of the progesterone receptor (PR) signaling pathway (AID 1346795; active = well fitted inhibition curve with a large enough effect in the signal ratio in the repeat runs, not every such curve was filed as active; the % refers to the signal ratio). A digest of the protocol: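 Antagonist mode with agonist R5020 at 1 nM final and 16 hr incubation at 37C. Reporter was beta-lactamase driven by UAS in HEK293T (PR-UAS-bla), 2% charcoal-stripped serum; signal from LiveBLAzer FRET substrate, 2 hr at room temperature.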

Assay [14] has as its target Nuclear receptor subfamily 1 group I member 2 (Homo sapiens) (UniProt O75469). As to the kind of experiment: Human pregnane X receptor (PXR) small molecule agonists, qHTS assay (AID 1346982). Also: nearly all actives have a fitted effect of over 35% in size. Also: potency is read from the fitted curve at half-maximal effect. A digest of the protocol:
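Reporter HepG2 cells expressing PXR-Luc are cultured in charcoal-stripped FBS (5%), treated with compounds for 24 hr at 37 C, and assayed by ONE-Glo luminescence after 30 min at room temperature.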

Assay [15] deals with Cytochrome P450 2D6 (Homo sapiens) (UniProt P10635). As to the kind of experiment: Cytochrome P450 Family 2 Subfamily D Member 6 (CYP2D6) small molecule antagonists: luciferase reporter qHTS assay (AID 1671196). Also: series mostly up to about 120 µM; nearly all actives have a fitted effect of over 50% in size. A digest of the protocol:
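Test chemicals meet CYP2D6 plus proluciferin substrate (10 min, RT); NADPH regenerating solution then drives turnover for 1 h. Detection reagent halts the reaction; luminescence measured after 20 min.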
Background: A reporter such as luciferase makes a cellular process visible.

Assay [16] has as its target Cytochrome P450 2C19 (Homo sapiens) (UniProt P33261). As to the kind of experiment: Cytochrome P450 Family 2 Subfamily C Member 19 (CYP2C19) small molecule antagonists: luciferase reporter qHTS assay (AID 1671197). Also: nearly all actives have a fitted effect of over 65% in size. Also: potency is read from the fitted curve at half-maximal effect. A digest of the protocol: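 Enzyme-substrate mix with proluciferin substrate (P450-Glo CYP2C19 system) preincubated with compounds 10 min at room temperature; NADPH regeneration solution added, 37C for 1 h; detection reagent stops reaction, luminescence read after 20 min. Ketoconazole positive control.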

Assay [17] has as its target Nuclear receptor subfamily 1 group I member 2 (Rattus norvegicus) (UniProt Q9R1A7). The experiment in a line: Rat pregnane X receptor (rPXR) activation by small molecules, qHTS assay (AID 1346983). Also: nearly all actives have a fitted effect of over 20% in size. Also: potency is read from the fitted curve at half-maximal effect. The note with it: rPXR luciferase reporter cells, One-Glo luminescence, 24 h; max activation: stronger effect = higher value. A digest of the protocol:
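Luminescent readout (One-Glo luciferase, 30 min room temperature) followed 24 hr compound treatment at 37 C of rPXR cells plated 2,000 per well and preincubated 5hr; qHTS format with compounds delivered in DMSO.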

Assay [18] addresses Nuclear receptor subfamily 1 group I member 2 (Homo sapiens) (UniProt O75469). As to the kind of experiment: Human pregnane X receptor (PXR) activation by small molecules, qHTS assay (AID 1346985). Also: nearly all actives have a fitted effect of over 40% in size. A digest of the protocol:
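DPX-2 cells (HepG2 co-transfected with a PXR response element and a CYP3A4-promoter luciferase construct) were seeded at 2,000 per well, rested 5 hr at 37C, then exposed to DMSO-dissolved compounds for 24 hr. Activation was read as luciferase luminescence.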

The target is the same in assay [19]. The experiment in a line: CYP3A4 induction through human pregnane X receptor (PXR) by small molecules, qHTS assay (AID 1346984). Also: nearly all actives have a fitted effect of over 40% in size. Also: potency is read from the fitted curve at half-maximal effect. Put shortly: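 Induction measured in HepG2-based DPX-2 cells co-expressing human PXR and a CYP3A4 promoter-driven luciferase. After a 24-hour compound exposure, cells received CYP3A4 luciferin substrate at 3uM final for 3 hours, and light output was then recorded.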

SMILES strings stand for the structures. Values without a mark were called inactive. Results filed as inconclusive are left out. Active and inactive are the calls of the source. Unless noted, calls follow the shape of the dose curve; as a rule, active = well fitted curve in the direction sought with a large enough effect in the repeat runs; inconclusive = weak or mixed curves; inactive = no such curve, though single readings can be large; an effect the other way counts as inactive or inconclusive.
% is scaled to controls: 0 for no effect and ±100 for the full control effect.

Sequence of Nuclear receptor subfamily 1 group I member 2 (Homo sapiens) (O75469 whole entry, looked up): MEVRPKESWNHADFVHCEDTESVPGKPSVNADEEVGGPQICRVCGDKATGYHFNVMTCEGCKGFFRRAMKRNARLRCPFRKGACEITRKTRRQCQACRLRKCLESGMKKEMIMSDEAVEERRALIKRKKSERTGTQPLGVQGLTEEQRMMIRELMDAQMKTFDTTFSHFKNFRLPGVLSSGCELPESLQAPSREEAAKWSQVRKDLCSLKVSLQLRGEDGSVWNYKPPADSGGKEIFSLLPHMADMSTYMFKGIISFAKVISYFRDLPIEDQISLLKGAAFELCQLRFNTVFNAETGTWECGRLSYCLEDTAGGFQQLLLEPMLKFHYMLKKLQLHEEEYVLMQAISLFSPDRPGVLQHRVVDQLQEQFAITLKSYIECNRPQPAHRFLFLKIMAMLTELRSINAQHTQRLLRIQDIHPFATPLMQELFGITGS
Sequence of Cytochrome P450 2C19 (Homo sapiens) (P33261 whole entry, looked up): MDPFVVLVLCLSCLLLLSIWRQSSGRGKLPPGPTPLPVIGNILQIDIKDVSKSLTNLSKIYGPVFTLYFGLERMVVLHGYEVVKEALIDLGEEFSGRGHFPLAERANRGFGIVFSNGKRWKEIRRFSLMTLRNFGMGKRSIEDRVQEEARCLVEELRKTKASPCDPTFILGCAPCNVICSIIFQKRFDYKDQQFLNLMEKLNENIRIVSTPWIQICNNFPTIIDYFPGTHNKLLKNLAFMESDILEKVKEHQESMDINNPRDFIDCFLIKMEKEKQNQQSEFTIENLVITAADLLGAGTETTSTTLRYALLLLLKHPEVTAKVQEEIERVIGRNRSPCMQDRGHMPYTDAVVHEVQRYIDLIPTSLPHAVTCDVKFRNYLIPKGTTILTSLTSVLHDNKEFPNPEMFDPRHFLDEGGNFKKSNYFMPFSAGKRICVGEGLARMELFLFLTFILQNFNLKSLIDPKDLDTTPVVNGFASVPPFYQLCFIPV
Sequence of Nuclear receptor subfamily 1 group I member 2 (Rattus norvegicus) (Q9R1A7 whole entry, looked up): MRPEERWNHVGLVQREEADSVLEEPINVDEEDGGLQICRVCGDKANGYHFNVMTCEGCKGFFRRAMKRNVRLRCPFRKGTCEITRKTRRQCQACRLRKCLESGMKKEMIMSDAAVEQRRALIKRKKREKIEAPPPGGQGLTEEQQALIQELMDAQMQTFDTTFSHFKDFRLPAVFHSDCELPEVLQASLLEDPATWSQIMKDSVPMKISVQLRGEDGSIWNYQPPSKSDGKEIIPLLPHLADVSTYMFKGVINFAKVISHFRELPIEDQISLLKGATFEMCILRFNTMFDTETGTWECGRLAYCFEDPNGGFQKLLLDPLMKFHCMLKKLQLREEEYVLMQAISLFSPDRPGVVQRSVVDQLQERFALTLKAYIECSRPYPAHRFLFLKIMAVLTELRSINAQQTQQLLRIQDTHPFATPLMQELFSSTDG
Sequence of Progesterone receptor (Homo sapiens) (P06401 whole entry, looked up): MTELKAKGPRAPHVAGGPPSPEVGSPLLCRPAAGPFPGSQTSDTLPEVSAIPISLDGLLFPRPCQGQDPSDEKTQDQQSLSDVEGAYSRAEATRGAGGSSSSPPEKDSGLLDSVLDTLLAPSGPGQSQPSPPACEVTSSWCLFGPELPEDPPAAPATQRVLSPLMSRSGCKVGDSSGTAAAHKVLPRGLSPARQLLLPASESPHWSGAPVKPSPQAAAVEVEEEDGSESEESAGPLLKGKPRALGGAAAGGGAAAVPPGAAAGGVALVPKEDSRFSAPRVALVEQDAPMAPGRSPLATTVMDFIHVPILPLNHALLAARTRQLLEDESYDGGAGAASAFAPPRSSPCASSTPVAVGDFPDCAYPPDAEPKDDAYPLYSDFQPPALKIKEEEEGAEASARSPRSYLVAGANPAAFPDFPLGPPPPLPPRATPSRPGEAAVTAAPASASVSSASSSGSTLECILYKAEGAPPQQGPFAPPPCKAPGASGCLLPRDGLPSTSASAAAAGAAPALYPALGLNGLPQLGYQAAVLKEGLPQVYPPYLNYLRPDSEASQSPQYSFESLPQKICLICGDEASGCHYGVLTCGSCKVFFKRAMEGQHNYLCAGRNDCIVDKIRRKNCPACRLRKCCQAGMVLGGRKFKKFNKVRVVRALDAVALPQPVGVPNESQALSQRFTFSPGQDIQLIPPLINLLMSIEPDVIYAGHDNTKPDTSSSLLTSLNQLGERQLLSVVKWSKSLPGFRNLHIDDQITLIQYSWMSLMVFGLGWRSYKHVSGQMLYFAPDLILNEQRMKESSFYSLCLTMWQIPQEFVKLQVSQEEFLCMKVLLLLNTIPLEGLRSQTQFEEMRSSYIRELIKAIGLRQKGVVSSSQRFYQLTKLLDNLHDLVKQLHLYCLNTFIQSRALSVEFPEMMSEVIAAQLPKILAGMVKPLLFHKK
Sequence of Cytochrome P450 2D6 (Homo sapiens) (P10635 whole entry, looked up): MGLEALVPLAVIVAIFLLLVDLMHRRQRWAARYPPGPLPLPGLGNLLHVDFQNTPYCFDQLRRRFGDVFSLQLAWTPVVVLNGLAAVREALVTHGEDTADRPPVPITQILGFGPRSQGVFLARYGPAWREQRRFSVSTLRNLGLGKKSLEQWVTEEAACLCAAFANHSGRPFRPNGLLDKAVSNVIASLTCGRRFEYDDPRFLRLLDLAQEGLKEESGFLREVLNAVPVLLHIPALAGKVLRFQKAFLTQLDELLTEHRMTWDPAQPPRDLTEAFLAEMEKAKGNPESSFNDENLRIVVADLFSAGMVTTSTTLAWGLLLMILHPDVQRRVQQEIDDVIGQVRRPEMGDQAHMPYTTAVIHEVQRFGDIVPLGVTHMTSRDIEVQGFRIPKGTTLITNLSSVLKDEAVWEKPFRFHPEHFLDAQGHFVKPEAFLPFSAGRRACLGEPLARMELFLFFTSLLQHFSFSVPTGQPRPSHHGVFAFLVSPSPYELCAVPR

As for `Nc1ccccn1`, the Potency entry in [1], in assay [2], in assay [7], in assay [8], in assay [10] and in assay [12] was “inactive” in each case. Moreover, the compound was classed as inactive in [3], in assay [4], in assay [5], in assay [6], in assay [9] and in [11].
As for `COc1ccccc1OCC1CNC(=O)O1` (stereo unspecified), the Potency result in assay [13], in assay [1], in [2], in assay [7], in [8] and in assay [10] was “inactive” each time. Further, the Potency entry in assay [12], in assay [14], in assay [15] and in [16] was “inactive” throughout. Also, the compound was called inactive in [3], in assay [5], in assay [6], in [9] and in assay [11].
Consider `O=S(=O)(O)c1cccc2c(S(=O)(=O)O)cccc12`, for which the Potency entry in [2], in [8], in assay [10], in assay [12], in assay [14] and in assay [15] was “inactive” in each case. Further, the call in [3], in [4], in assay [5], in assay [6], in assay [9] and in assay [11] was inactive.
As for `Cc1ccc(-c2ncc(Cl)cc2-c2ccc(S(C)(=O)=O)cc2)cn1`, the Potency result in assay [1], in assay [7], in assay [8], in assay [10], in assay [12] and in [14] was “inactive” throughout. Moreover, the Potency result in assay [18] and in assay [16] was “inactive” in each case. For the same compound, the outcome in assay [3], in [4], in [5], in assay [6], in assay [9] and in assay [11] was inactive. The max activation in [17] is 7.56%.
Turning to `O=C(O)CC(C(=O)O)S(=O)(=O)O` (stereo unspecified), the Potency result in [13], in [2], in [7], in assay [8], in assay [10] and in assay [12] was “inactive” throughout. In addition, the Potency entry in assay [14] was “inactive”. The result in assay [3], in assay [4], in assay [5], in assay [6] and in assay [9] was inactive. Besides, the Potency in assay [16] is 8.94 µM (active).
As to `COc1cccc(OC)c1C(=O)N[C@@H]1C(=O)N2[C@@H]1SC(C)(C)[C@@H]2C(=O)O`, the call in [3], in assay [4], in [5] and in [11] was inactive. In addition, the Potency result in assay [8], in assay [10], in [12], in assay [14], in assay [19] and in [18] was “inactive” throughout. The Potency entry in assay [15] and in assay [16] was “inactive” throughout. The max activation in assay [17] was -1.79%.
With `Nc1ccn([C@@H]2O[C@H](CO)[C@@H](O)C2(F)F)c(=O)n1`, the Potency entry in assay [13], in assay [1], in [2], in assay [8], in [12] and in [19] was “inactive” in each case. Further, the Potency entry in assay [18] and in assay [16] was “inactive” in each case. Also, the compound was called inactive in assay [3], in assay [4], in assay [5], in [9] and in assay [11]. Moreover, the max activation in assay [17] was -12%.
In the case of `C[C@@H]1C[C@H]2[C@@H]3C[C@H](F)C4=CC(=O)C(Cl)=C[C@]4(C)[C@@]3(F)[C@@H](O)C[C@]2(C)[C@@]1(O)C(=O)CO`, the Potency result in [1], in [7], in assay [8], in assay [10] and in [12] was “inactive” throughout. Moreover, the result in assay [3], in assay [4], in assay [5], in assay [6] and in assay [11] was inactive. For the same compound, the Potency in [14] is 2.11 µM (active); in assay [17] it was 0.1 µM (active); in [19], 12.6 µM (active); in assay [16] it was 8.71 µM (active).
`CCOC(=O)CCC(=O)OCC`: the Potency result in assay [1], in assay [2], in assay [7], in assay [8], in assay [10] and in [12] was “inactive” each time. Also, the Potency entry in [14] and in assay [15] was “inactive” each time. In addition, the result in assay [3], in [4], in assay [5], in assay [6] and in assay [11] was inactive.
